Sampled rows, rich in hits. Any-hit rate of the full collection: about 4.4%.
TRHR ag: agonists of human TRH receptor | activation, % at 2 µM | AID 493084 | TRHR cells, calcium flux fluo-8, FDSS agonist mode | P34981 | 360,000 compounds, 0.18% hits
Target sequence (P34981 whole entry, looked up): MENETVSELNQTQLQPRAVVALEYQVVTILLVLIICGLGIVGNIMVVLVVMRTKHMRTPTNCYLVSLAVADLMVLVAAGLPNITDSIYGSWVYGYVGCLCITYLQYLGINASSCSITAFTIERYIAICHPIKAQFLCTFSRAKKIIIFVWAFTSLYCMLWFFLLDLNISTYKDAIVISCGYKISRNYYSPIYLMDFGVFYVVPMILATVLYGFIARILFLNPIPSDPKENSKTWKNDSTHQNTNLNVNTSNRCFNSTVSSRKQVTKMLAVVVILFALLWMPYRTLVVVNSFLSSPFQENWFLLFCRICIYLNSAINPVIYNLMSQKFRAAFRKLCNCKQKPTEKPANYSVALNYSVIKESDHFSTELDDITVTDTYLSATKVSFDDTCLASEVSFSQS
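In this calcium-flux screen, cells bearing human TRHR are dye-loaded with fluo-8, baselined for 10 cycles, then exposed to library compounds; positive kinetic calcium responses during the agonist phase mark hits, with TRH as control.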
TRHR PAM: TRH receptor (human) allosteric enhancement | TRHR cells, fluo-8 calcium fluorescence, EC20 TRH enhancement | enhancement, % at 2 µM | 360,000 compounds, 0.66% hits; in the data active = enhancement above about 30%
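TRHR-expressing cells loaded with fluo-8 calcium dye were read kinetically (ex 480/em 530) during compound addition, then stimulated with an EC20 of TRH (10 nM final). Enhancement of the Gq-mediated intracellular calcium response was scored.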
D1 agonist: human D1 receptor agonism | P21728 | HEK293 T-REx D1 cells, calcium flux, agonist mode | activation, % at 2 µM | 360,000 compounds, 1% hits
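Agonism was scored from calcium flux recorded over 180 s (1 read/s) after pintool compound addition, following a 10-cycle baseline. Cells were inducible force-coupled HEK293 TREx D1, plated overnight at 30 C and loaded with no-wash calcium dye.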
D1 antagonist: blocks dopamine activation of the human D1 receptor | P21728 | HEK293 TREx D1 cells, calcium flux, dopamine EC80; active compounds read low | activity change, negative = inhibition, % at 10 µM | 360,000 compounds, 3.2% hits | AID 504652; in the data active = activity change below about -30%
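Kinetic fluorescence of a calcium dye serves as the read-out. D1-expressing Hek293 Trex cells, induced overnight at 30 C, are exposed to compound for 180 s before an EC80 dopamine addition, then read 180 s further.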
D1 potentiator: potentiators of human D1 dopamine receptor | P21728 | HEK293 TREx D1 cells, calcium flux, dopamine EC20 potentiation | potentiation, % at 10 µM | 360,000 compounds, 0.036% hits | AID 504651; in the data active = potentiation above about 30%
USP1 inh: USP1/UAF1 (human) deubiquitinase inhibition | recombinant USP1/UAF1, Ub-Rhodamine cleavage fluorescence | O94782 | Potency, µM (highest dose often 57.1 µM), hits mostly inhibitors | 390,000 compounds, 0.23% hits | AID 743255; active = well fitted inhibition curve with a large enough effect; inconclusive = small, poorly fitted or top-dose-only effect; inactive = no such curve, though single readings can be large or run the other way; note: nearly all actives have a fitted effect of over 60% in size
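USP1/UAF1 complex at 1 nM was preincubated with compound for 15 min at room temperature, then Ub-Rho substrate (150nM final) was added. Fluorescence (480/540 nm) was read kinetically, 6 reads every 60 seconds.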
Each line names hits and unclear results; the compound was inactive in the other large screens; ! = a repeat was not active. Cut-off read from the data, not from the text of the source, unless noted: active = activation above about 30%; inactive = the rest.

OCCN(Cc1ccccc1)CC(O)COc1ccc2c(c1)OCO2 (configuration not stated)	none
CCCn1c(N2CCOCC2)nc2c1c(=O)[nH]c(=O)n2C	none
O=C(Nc1ccc(CN2CCOCC2)cc1)c1ccc(Cl)cc1	none
CN(C)S(=O)(=O)c1ccc(NC(=O)COC(=O)C2COc3ccccc3O2)cc1 (configuration not stated)	D1 antagonist -94, USP1 inh inconclusive
O=c1cc(NS(=O)(=O)c2ccccc2)nc(SCc2ccc(Cl)cc2)[nH]1	D1 antagonist -36
CCc1nn(CC(=O)NCCCN2CCN(CC)CC2)c(=O)c2cc3occc3n12	D1 antagonist -34.9!
CCOc1ccc(S(=O)(=O)Nc2cc(SCC(=O)O)c(O)c3ccccc23)cc1	USP1 inh 25.1µM
COc1ccc(-c2csc(NC(=O)c3ccccc3F)n2)cc1	none
CCOC(=O)c1nn(-c2ccccc2C)c(=O)c2c(N)scc12	USP1 inh inconclusive
CN(CC(=O)Nc1cccc(Cl)c1)S(=O)(=O)c1ccc2[nH]c3c(c2c1)CCCC3	D1 antagonist -35
CN(C)CCNC(=O)c1ccc(Cn2c(SCc3ccc(F)cc3)nc3cccnc32)cc1	none
Cn1nc(C(=O)NCc2ccccc2Cl)c2c1-c1ccccc1SC2	D1 antagonist -33
COCCCN(C(=S)Nc1cccc(Cl)c1)C(C)c1ccncc1 (configuration not stated)	TRHR PAM 37
CCCCOc1ccccc1Cn1c(=O)sc2ccccc21	none
C/C(=N\NC(=O)c1cc(Br)ccc1O)c1cccs1	D1 agonist 32
Cc1cnc(C(=O)OCC(=O)c2ccc(C3CCCCC3)cc2)cn1	D1 antagonist -31
COC(=O)N/N=C(\C)c1ccccc1Br	D1 antagonist -31
CCOc1cc(/C=C2/NC(=O)N(Cc3ccccc3F)C2=O)ccc1O	none
COc1ccc(Cl)cc1S(=O)(=O)N1CCN(S(=O)(=O)c2ccc3c(c2)OCCO3)CC1	none (no result: USP1 inh)
Cc1ccc(NC(=O)CN2CCN(S(=O)(=O)c3cccs3)CC2)cc1S(=O)(=O)N(C)C	D1 antagonist -36
CN(C(=O)COC(=O)CSc1ccc([N+](=O)[O-])cc1)c1ccccc1	D1 antagonist -46.9 (no result: D1 potentiator)
CCN1CCN(C(C(=O)NC2CCCC2)c2ccc(Cl)cc2)CC1 (configuration not stated)	D1 antagonist -37.5
Cc1ccc(NC(=O)C(=O)NCC(c2ccc3c(c2)OCO3)N2CCOCC2)c(C)c1 (configuration not stated)	none
CCCCSc1nc2sc3c(c2c(=O)n1-c1ccccc1C)CC(C)(C)OC3	none
CCOc1cc(CNc2ccccc2)cc(Br)c1OCc1ccc(F)cc1	USP1 inh inconclusive
Cc1ccc(C(=O)NNC(=S)NC(=O)c2ccc(Cl)cc2Cl)cc1	TRHR ag 32.2, D1 agonist 153.6
O=C(NCCCc1ccccc1)c1ccccc1	D1 antagonist -41
COc1cccc(-c2nc(CS(=O)(=O)CC(=O)Nc3ccc(F)cc3F)c(C)o2)c1	TRHR PAM 30
O=C(Nc1cc2c(cc1C(=O)c1cccc(Br)c1)OCCO2)c1ccccc1F	none
Cc1nn(CC(=O)NCc2cccc(Br)c2)c(=O)c2c1sc1ccccc12	none
CC(C)CCOc1ccc(NC(=O)C2OC3OC(C)(C)OC3C3OC(C)(C)OC23)cc1 (configuration not stated)	D1 antagonist -43
CCCSCCCNC(=O)c1sc2nc(C)cc(C)c2c1-n1cccc1	none
COc1ccc(Cl)cc1NC(=O)c1ccc(CN2C(=O)CCn3nc(C)cc32)cc1	none
CCCCN(CC)CCCNC(=O)c1ccc2c(c1)NC(=O)CN2C	none
CC(C)COc1ccc(C(=O)Nc2scc(-c3ccc(Br)cc3)c2C(=O)OC(C)C)cc1	TRHR PAM 31
Cc1ccc(C)c(N(C)S(=O)(=O)c2ccc3[nH]cc(C(=O)NC4CCCC4)c(=O)c3c2)c1	none
Cc1nc(SC(C)C(=O)Nc2ccccc2Cl)cc(-c2ccccc2)n1 (configuration not stated)	none
Cc1cccc(NC2=C(NC(=O)c3ccccc3)C(=O)c3ccccc3C2=O)c1	USP1 inh inconclusive
CCOC(=O)c1c(C)[nH]c(C)c1S(=O)(=O)N1CCC(C(=O)NCc2ccccc2)CC1	none
Cc1cccn2c(=O)c3cc(C(=O)NCc4ccccc4Cl)sc3nc12	none
Cc1cccc(C)c1NC(=O)COC(=O)c1ccc2c(c1)OCO2	none
CCOC(=O)C1CCCN(c2nc3ccccc3nc2C(C#N)C(=O)NCc2ccccc2)C1 (configuration not stated)	D1 agonist 32.6, USP1 inh inconclusive
COC(=O)C1=C(C)N(Cc2ccccc2)C(=NCC2CC2)N[C@H]1c1ccc(Br)cc1	TRHR PAM 32, D1 antagonist -80 (no result: USP1 inh)
CCN(CC)S(=O)(=O)c1ccc(S(=O)(=O)N2CCN(CCC#N)CC2)cc1	none
CCOC(=O)c1ccc(NC2SC(=O)N(Cc3cccc(C(=O)O)c3)C2=O)cc1 (configuration not stated)	none
CN(C)CCN(Cc1ccccc1)c1ccccn1	D1 antagonist -31!
CCCC(=O)N(C1CC(C)C(C#N)(C#N)C1(C#N)C#N)N(C)C (configuration not stated)	D1 antagonist -35.8
Cc1cccc(-c2nnc(NC(=O)c3cccs3)s2)c1	D1 antagonist -41.2
O=C(Nc1ccccc1F)c1ccc(O)c2ncccc12	none (no result: USP1 inh)
COc1cccc2sc(N(CCCN(C)C)C(=O)c3sc4ccccc4c3Cl)nc12	D1 antagonist -73
Cc1nc(-c2ccccc2)nc2sc(C(=O)c3ccc(F)cc3)c(N)c12	D1 agonist 34.1
CCOC(=O)C(=O)c1csc(NC(=O)CCSc2ccc(C)cc2)n1	D1 antagonist -79

Assay outcomes from PubChem.
